# Compound activity from PubChem BioAssay.
# Many of the other results were omitted from the sample, so hits are more common in it than they were.
# Dicer inh = human Dicer pre-microRNA cleavage inhibition | Q9UPY3 | cat-ELCCA pre-miR-21 Dicer processing, chemiluminescence; active compounds read high | z-score at 25 µM | actives 6% (n = 47,000); in the data active = z-score above about 3, passing the limit was not always enough;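 note: plate controls were vehicle for no effect and no enzyme for full effect; higher signal means more uncleaved substrate so more Dicer inhibition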
# Target sequence (Q9UPY3 whole entry, looked up): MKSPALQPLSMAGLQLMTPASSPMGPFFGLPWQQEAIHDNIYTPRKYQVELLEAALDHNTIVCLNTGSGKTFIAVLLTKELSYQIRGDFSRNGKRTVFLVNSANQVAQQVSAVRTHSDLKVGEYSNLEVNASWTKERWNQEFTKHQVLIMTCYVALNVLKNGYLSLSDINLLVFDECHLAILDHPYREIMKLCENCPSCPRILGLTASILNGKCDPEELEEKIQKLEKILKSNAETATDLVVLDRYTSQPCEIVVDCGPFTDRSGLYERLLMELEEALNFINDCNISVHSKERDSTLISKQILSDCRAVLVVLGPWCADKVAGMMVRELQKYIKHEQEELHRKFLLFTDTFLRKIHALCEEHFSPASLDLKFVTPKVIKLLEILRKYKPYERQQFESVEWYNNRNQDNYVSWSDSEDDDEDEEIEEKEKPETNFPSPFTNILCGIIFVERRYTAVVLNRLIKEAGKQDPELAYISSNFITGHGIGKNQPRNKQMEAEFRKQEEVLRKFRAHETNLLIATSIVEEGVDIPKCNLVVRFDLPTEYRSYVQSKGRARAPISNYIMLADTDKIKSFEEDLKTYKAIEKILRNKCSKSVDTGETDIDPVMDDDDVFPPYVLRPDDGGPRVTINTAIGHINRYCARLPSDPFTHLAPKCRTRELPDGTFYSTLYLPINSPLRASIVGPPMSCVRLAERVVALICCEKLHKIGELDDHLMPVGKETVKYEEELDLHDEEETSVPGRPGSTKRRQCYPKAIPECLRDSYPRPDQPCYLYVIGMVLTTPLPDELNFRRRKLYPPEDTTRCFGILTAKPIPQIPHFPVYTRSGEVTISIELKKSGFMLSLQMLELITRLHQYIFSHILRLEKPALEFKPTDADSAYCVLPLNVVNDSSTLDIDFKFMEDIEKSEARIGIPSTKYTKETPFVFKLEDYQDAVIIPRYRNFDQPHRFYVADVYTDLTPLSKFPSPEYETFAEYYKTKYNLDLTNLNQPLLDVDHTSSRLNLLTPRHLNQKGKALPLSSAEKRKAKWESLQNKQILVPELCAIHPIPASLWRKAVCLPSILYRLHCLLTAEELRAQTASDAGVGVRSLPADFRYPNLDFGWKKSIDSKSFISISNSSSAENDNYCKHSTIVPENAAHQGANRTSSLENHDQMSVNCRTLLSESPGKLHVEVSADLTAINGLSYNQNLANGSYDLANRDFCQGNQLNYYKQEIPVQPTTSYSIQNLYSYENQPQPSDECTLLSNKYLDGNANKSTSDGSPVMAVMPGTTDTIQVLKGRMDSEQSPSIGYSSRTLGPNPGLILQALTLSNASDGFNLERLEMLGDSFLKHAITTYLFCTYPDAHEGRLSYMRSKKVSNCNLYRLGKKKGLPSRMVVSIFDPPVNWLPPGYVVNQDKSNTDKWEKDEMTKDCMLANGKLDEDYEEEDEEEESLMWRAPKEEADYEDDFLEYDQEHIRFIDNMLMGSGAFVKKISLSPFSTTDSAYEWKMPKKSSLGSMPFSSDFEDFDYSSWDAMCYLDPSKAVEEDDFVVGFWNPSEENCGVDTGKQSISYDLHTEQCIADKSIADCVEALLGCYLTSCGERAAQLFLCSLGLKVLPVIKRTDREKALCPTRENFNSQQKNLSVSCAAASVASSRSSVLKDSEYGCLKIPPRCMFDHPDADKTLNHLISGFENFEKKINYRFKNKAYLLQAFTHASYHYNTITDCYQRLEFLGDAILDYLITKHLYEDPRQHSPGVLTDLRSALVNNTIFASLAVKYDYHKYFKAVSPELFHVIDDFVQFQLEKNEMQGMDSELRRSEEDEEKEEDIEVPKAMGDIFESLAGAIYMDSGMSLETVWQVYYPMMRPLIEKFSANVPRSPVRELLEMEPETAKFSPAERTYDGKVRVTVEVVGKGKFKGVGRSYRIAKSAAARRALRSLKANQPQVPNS
# * hit, by the source's call.
SMILES,Dicer inh
N#Cc1c(NC(=O)c2ccco2)sc2c1CCCCC2,2.56
O=C(Oc1c(-c2ccccc2)c(=O)n2c3c(cccc13)CC2)c1ccccc1,-2.04
Cc1nccc(-c2cccc(N/N=C(\C#N)C(=O)c3ccc(Cl)cc3)c2)n1,2.58
CCCN1C(=O)C2(/C(=C(/O)c3ccc(Cl)cc3)C(=O)C(=O)N2CCCN(C)C)c2ccccc21 (centres undefined),-2.88
CC(C)c1ccc(C2C(C(=O)c3cccs3)=C(O)C(=O)N2CCCN2CCOCC2)cc1 (centres undefined),1.29
COc1ccccc1NC(=S)N1CC(C)(C)C1=O,-0.45
Cc1cc(C)c(C#N)c(OC(=O)c2c(F)cccc2F)n1,71.2*
Cc1ccc2c(c1)-c1cc(C)nn1C(c1ccc(O)cc1)N2 (centres undefined),0.19
Nc1nc(-c2ccc(Br)cc2)cc(C(F)(F)F)n1,0.66
O=C(c1ccc(Cl)cc1)c1c(O)cc(-c2ccc(Cl)cc2)oc1=O,2.65
Cc1ccc(S(=O)(=O)Nc2ccc(O)c(Br)c2)cc1,1.43
Cc1cc(=O)[nH]c(N/N=C\c2cccc3ccccc23)n1,3.32*
CCN(CC)CC#CC(O)(c1ccccc1)c1ccccc1,0.86
O=C(/C(=C\N1CCCC1)c1nnnn1-c1ccccc1)c1ccccc1,2.41
Cc1cc(C(C)(C)C)c(OC(=O)C(C)C)c(C(C)(C)C)c1,-1.74
Cc1onc(-c2c(Cl)cccc2Cl)c1C(=O)NNc1c(Cl)cc(Cl)cc1Cl,4.41
CCCOC(=O)C1C2C=CC3(CN(c4ccc(Cl)cc4)C(=O)C13)O2 (centres undefined),0.23
N#Cc1cnn(-c2ccccc2)c1NC(=O)CSc1nnc(-c2ccc(Cl)cc2)o1,-0.2
O=C(O)c1cccc(N2C(=O)C3C4C=CC(CC4)C3C2=O)c1 (centres undefined),2
Cc1ccc(-c2n[nH]c(=O)c3ccccc23)cc1S(N)(=O)=O,-0.34
COc1ccc(N2C(=O)CC(NCCc3c[nH]c4ccc(Cl)cc34)C2=O)cc1 (centres undefined),-0.9
COc1cc2nc(-c3ccc(C)cc3)oc(=O)c2cc1OC,-1.42
CC1(C)CC(=O)C2=C(C1)Nc1ccccc1NC2c1ccc2c(c1)OCO2 (centres undefined),-0.62
CCOC(=O)/C(N=Nc1ccc(F)cc1F)=C(\C)O,0.61
Cc1ccnc(SCC(=O)n2c(C)c(C)c3ccccc32)n1,3.46*
SMILES,Dicer inh
CNNC(=S)Nc1ccc(Cl)cc1,0.59
CCOC(=O)c1cc(CC)sc1NC(=S)Nc1cccc(Cl)c1,7.09*
O=C(Oc1ccccc1/C=N/N=C1\SCC(=O)N1c1cccc(F)c1)c1ccc(Cl)cc1,1.61
COc1ccccc1OCC(=O)N(Cc1cccs1)C1CCS(=O)(=O)C1 (centres undefined),0.96
CCCn1c(=O)c2[nH]cnc2n(-c2ccc(Cl)cc2)c1=O,1.72
COC(=O)c1ccc(NC2SC(=O)N(c3ccccc3)C2=O)cc1 (centres undefined),0.49
CSC(SC)=C(C#N)C(=O)c1cccc(C)c1,-0.63
COc1cc(OC)cc(-c2nc(-c3cc4ccc(C)cc4[nH]c3=O)no2)c1,0.27
COCCOC(=O)C1=C(C)NC2=C(C(=O)CC(C)(C)C2)C1c1ccc(OC)cc1OC (centres undefined),-0.24
CCSCCOC(=O)C1=C(C)NC2=C(C(=O)CCC2)C1c1ccc(OC)cc1OC (centres undefined),0.01
COc1cc(NC(=O)c2sc3ccccc3c2Cl)c(OC)cc1Cl,-4.33
CC1(O)CCOC(=O)C1 (centres undefined),1.46
Cc1oc(N)c(S(=O)(=O)/C(C#N)=C/c2cc(Cl)cc(Cl)c2)c1C,0.36
O=C1CC(c2ccc(F)cc2)Cc2nc(Nc3ccc(F)cc3)ncc21 (centres undefined),0.03
COc1cccc(C2C(C(=O)OCc3ccccc3)=C(C)NC3=C2C(=O)CC(C)(C)C3)c1OC (centres undefined),-0.01
CCc1ccc2oc(-c3cc(N)ccc3Cl)nc2c1,4.5*
Cc1c2c(=O)n(-c3ccccc3)[nH]c2cc(=O)n1Cc1ccco1,3.34*
CC(C)OC(=O)Nc1ccc(Cl)c(Cl)c1,-0.65
COc1c(Cl)cc(Cl)cc1-c1cn2ccccc2n1,-0.51
COc1cccc(CN2CCN(Cc3ccc4c(c3)OCO4)CC2)c1OC,3.52*
O=C(CSc1nnnn1-c1ccccc1)Nc1nsc(-c2ccc(Cl)cc2)n1,2.38
O=C(c1ccc2c(c1)OCO2)N1CCN(Cc2ccc3c(c2)OCO3)CC1,-0.91
COc1ccc(Oc2ccc([N+](=O)[O-])cc2C(=O)O/N=C(\N)c2ccc(C(F)(F)F)cc2)cc1,-0.47
O=C(NCCC1=CCCCC1)C1c2ccccc2Oc2ccccc21,2.45
Oc1c(Cl)cc(Cl)c2cccnc12,3.06*
SMILES,Dicer inh
CSc1sc(/C(C)=N\O)c2c1/C(=N\O)CC(C)(C)C2,5.6*
Cc1onc(-c2ccccc2)c1C(=O)Nc1sc2c(c1C#N)CCC(C)C2 (centres undefined),4.72*
O=c1cc(CSc2nc3ccccc3s2)[nH]c2[nH]n(-c3ccccc3)c(=O)c12,0.06
Cc1ccc(CSc2nc3ncccc3[nH]2)cc1,4.27*
Nc1nc(-c2cccc3ccccc23)cs1,0.36
O=C(Oc1c(Cl)cc(Cl)c2cccnc12)c1cccs1,1.41
O=C(O)c1cc2cc([N+](=O)[O-])ccc2oc1=O,0.39
CCOC(=O)Cc1n[nH]c(=O)[nH]c1=O,-0.76
Cn1c(=O)c2c3oc(-c4ccccc4)nc3c(=O)n(-c3ccccc3)c2n(C)c1=O,-0.83
S=c1[nH]nc(Nc2ccc(Br)cc2Cl)s1,1.15
Cc1ccc2c(c1)c(C)c(C)n2CC(O)CN1CCOCC1 (centres undefined),4.57*
CN(C(=O)Cn1nc(C(F)(F)F)c2c1CCCC2)c1ccccc1,3.83*
COc1ccccc1N1CCN(C(=O)C2CCCCC2)CC1,-0.28
COC(=O)C(=C(C)C)c1ccc(N(C)C)cc1,1.03
Cc1ccc(-n2cccc2)c(-n2c(C)nc3ccc(Br)cc3c2=O)c1,-0.32
CCOC(=O)c1sc(NC(=O)CCCC(=O)O)nc1C,-0.03
COc1ccc(C2/C(=C(\O)c3ccc(Cl)cc3)C(=O)C(=O)N2c2nnc(C)s2)cc1OC (centres undefined),4.08*
CN(C)c1ccc(/C=C/c2nc(-c3ccccc3O)n[nH]2)cc1,2.95
CSc1nnc(Nc2ccc(Cl)cc2Cl)s1,3.85*
COc1cccc(-c2cc3nc(C(F)(F)F)cc(-c4cccs4)n3n2)c1,-3.02
FC(F)(F)Oc1ccc(NC(=S)N2CCc3c([nH]c4ccccc34)C2C(F)(F)F)cc1 (centres undefined),1.05
Cn1nccc1C(=O)Nc1ccc(Cl)cc1,-1.77
Cc1cccc(-c2nc3n(n2)C(c2ccc(O)cc2)C2=C(CCCC2=O)N3)c1 (centres undefined),0.2
